Only some compounds are listed: those with a hit (about 3.1% of all), similar ones and a draw of the others.
Neddyl block – cullin neddylation inhibition; calls only at 25 µM; TR-FRET cullin neddylation, biochemical; AID 651699; 360,000 tested, 0.58% active; P61081+Q13564; in the data active = inhibition above about 36%
LEDGF integ inh – blocks HIV-1 LEDGF/p75-dependent DNA integration; TR-FRET IN-LEDGF/p75 DNA integration, Eu/Cy5; 370,000 tested, 0.64% active; AID 743269; inhibition, % at 3.7 µM;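 active = inhibition above the screen-wide mean plus 3 SD, cut at about 13% in these data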;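 also: signal is the Cy5 over europium emission ratio at 671 and 618 nm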
proKLK7 act – activates the human kallikrein-7 zymogen; purified proKLK7, EDANS-DABCYL substrate fluorescence; 100% is mature enzyme control, 0% vehicle; activation, % at 7 µM; 370,000 tested, 0.9% active;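 active = activation above the mean of all tested compounds plus 3 SD, computed per campaign excluding outliers beyond control limits, cut at about 13% in these data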
Target sequence (P49862 whole entry, looked up): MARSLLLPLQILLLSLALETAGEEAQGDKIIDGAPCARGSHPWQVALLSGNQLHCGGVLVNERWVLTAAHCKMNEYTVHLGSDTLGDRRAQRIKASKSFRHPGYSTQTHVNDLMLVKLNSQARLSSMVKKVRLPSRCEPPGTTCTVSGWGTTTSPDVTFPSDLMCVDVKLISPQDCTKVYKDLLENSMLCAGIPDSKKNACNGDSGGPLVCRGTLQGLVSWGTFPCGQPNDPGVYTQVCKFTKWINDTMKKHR
Rin1 Abl inh – blocks binding of human Rin1 to Abl; AID 588664; 360,000 tested, 0.4% active; TR-FRET Rin1/Abl binding, biochemical; inhibition, % at 7.35 µM; P00519+Q13671; in the data active = inhibition above about 5%, passing the limit was not always enough
UHRF1 MBD2 ctr – human UHRF1 methylated DNA binding inhibitors. AID 687016. UHRF1 binding to methylated oligo, TR-FRET. inhibition, % at 4.4 µM. Q96T88. 370,000 tested, 0.75% active; in the data active = inhibition above about 21%;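 also: UHRF1 SRA domain binding a hemimethylated CpG hairpin DNA probe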
MBD2 DNA inh – blocks human MBD2 binding to methylated DNA; Q9UBB5; TR-FRET, MBD2 binding to methylated oligonucleotide; inhibition, % at 4.4 µM; 370,000 tested, 0.31% active; in the data active = inhibition above about 13%
Target sequence (Q9UBB5 whole entry, looked up): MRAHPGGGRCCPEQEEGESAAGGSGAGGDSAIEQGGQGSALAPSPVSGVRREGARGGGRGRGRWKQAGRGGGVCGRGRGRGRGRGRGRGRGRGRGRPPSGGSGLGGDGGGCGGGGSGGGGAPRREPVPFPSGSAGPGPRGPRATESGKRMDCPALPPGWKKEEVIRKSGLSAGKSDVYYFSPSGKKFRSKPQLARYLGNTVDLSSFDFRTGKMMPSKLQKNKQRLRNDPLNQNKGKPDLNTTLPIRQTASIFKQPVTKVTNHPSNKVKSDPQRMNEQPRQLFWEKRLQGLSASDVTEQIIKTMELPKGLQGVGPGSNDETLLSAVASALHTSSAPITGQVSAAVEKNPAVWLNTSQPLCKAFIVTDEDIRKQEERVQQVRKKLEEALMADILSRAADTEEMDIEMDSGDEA
Neddyl inh conf – confirmation of human cullin neddylation inhibitors. shares compounds with Neddyl block. TR-FRET cullin neddylation biochemical assay. calls only at 25 µM. 1,800 tested, 13% active; in the data active = inhibition above about 40%;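 also: neddylation substrate is the cullin 1 ring ligase complex with SKP2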
Each line names hits and unclear results; the compound was inactive in the other large screens (follow-up assays come after a bar, where shown).

CC(OC(=O)c1snc(C(=O)NC2CCCCC2)c1N)C(=O)NC(C)(C)C (stereo not drawn)	Neddyl block active | Neddyl inh conf active
COc1cccc(C(=O)N[C@H](C(=O)N2CCC[C@H]2C(=O)NC2CCCC2)C2CCCCC2)c1	none (no result: Neddyl block, Rin1 Abl inh)
O=c1oc(-c2ccccc2)c(-c2ccccc2)c2ccccc12	none
CCn1cc(C(=O)O)c(=O)c2cc(F)c(N3CCN(C(=S)NC(=O)c4ccc(OC)cc4)CC3)cc21	Neddyl block active | Neddyl inh conf inactive
CCN(CC)c1ccc2cc(C(N)=O)c(=O)oc2c1	Neddyl block active
CN(CC(=O)Nc1cccc2ccccc12)C(=O)c1ccc(F)cc1F	UHRF1 MBD2 ctr 29
COc1ccc(NC(=O)CN(C)C(=O)/C=C/c2cn(-c3ccccc3)nc2-c2cccs2)cc1	Neddyl block active | Neddyl inh conf inactive
O=C(/C=C/c1ccc(F)cc1)c1ccc(N2CCOCC2)cc1	none
Cc1ccc(S(=O)(=O)N2C(c3ccccc3)CC(=O)C3CN(S(=O)(=O)c4ccc(Cl)cc4)C(c4ccccc4)CC32)cc1 (stereo not drawn)	none (no result: Rin1 Abl inh)
Cn1c(CC(=O)Nc2ccccc2Cl)nnc1SCC(=O)NC1=NCCS1	none
CC(C)Cc1ccc(/C=C/C(=O)NC2CC2)cc1	none
COc1cc(N)ccc1NC(=O)c1cc2ccccc2o1	none
COC(=O)c1cccc(CN2C(=O)SC(Nc3ccccc3)C2=O)c1 (stereo not drawn)	Neddyl block active | Neddyl inh conf inactive
CN1CCN(S(=O)(=O)c2ccc(Br)c3ccccc23)CC1	none
O=C(Cn1ncc2c1-c1ccccc1OC2)Nc1ccc(S(=O)(=O)N2CCCCC2)cc1	Rin1 Abl inh 12
O=C(O)c1cn(Cc2ccccc2Cl)c2ccc(S(=O)(=O)N3CCOCC3)cc2c1=O	none
CC[C@H]1CN2CCc3cc(OC)c(OC)cc3C2C[C@@H]1C[C@H]1NCCc2cc(OC)c(OC)cc21 (stereo partly drawn)	none
CCCCCC(=O)N1CC2(C)CN(C(=O)CCCCC)CC(C)(C1)C2=O	UHRF1 MBD2 ctr 23, MBD2 DNA inh 15
COc1ccc(C)cc1NCC(=O)Nc1ccc(C(C)(C)C)cc1	none
COc1ccc(CCNC(=O)c2cc3c(=O)n4cccc(C)c4nc3n(CC3CCCO3)c2=N)cc1 (stereo not drawn)	Neddyl block active | Neddyl inh conf inactive
CCOC(=O)C1(C)CCCN(C(=O)c2ccc3c(c2)CCO3)C1 (stereo not drawn)	none
CCOC(=O)[C@]12CCCC=C1N(CCc1ccc(OC)c(OC)c1)C(=O)[C@H](CC(=O)N1CCSCC1)C2	none (no result: Rin1 Abl inh)
COCCN(C(=O)COC(=O)/C=C/c1ccc(OC)c(OC)c1)c1c(N)n(Cc2ccccc2)c(=O)[nH]c1=O	none
COc1ccc(N2CCN(C(=O)COC(=O)CCOc3ccc(C)cc3)CC2)cc1	none
CC(=O)Nc1ccc(CN(C)c2c(C)nc3ccc(C(=O)N(C)Cc4ccco4)cn23)cc1	none
NC(c1ccccc1)c1csc(Nc2ccccn2)n1 (stereo not drawn)	none
COc1ccc(-c2sc(Nc3cccc4ccccc34)n[n+]2C)c(C)c1C	Neddyl block active | Neddyl inh conf inactive
COc1ccc(S(=O)(=O)NC2CCCC2)cc1C(N)=O	none
Cc1nc(C(=O)N2CCc3c([nH]c4ccccc34)C2c2cc(F)ccc2F)cs1 (stereo not drawn)	none
O=C(CCCc1c[nH]c2ccccc12)N1CCN(c2ccc(N3CCOCC3)nn2)CC1	Neddyl block active | Neddyl inh conf active
COCCn1nnnc1C(C(C)C)N(Cc1cccnc1)Cc1cc2cc(OC)ccc2[nH]c1=O (stereo not drawn)	Neddyl block active | Neddyl inh conf inactive
NC1(N2SC(S)=C3CCCC=C32)CCCCC1	none (no result: Neddyl block, Rin1 Abl inh)
COc1ccc(O)c(/C=N/NC(=O)CN2CCS(=O)(=O)CC2)c1	Neddyl block active | Neddyl inh conf inactive
CN(C)C(=O)c1cn(-c2ccccc2)nc1-c1cccs1	LEDGF integ inh 17
O=C(CN1C(=O)/C(=C/c2ccco2)SC1=S)NC1CCS(=O)(=O)C1 (stereo not drawn)	LEDGF integ inh 55, UHRF1 MBD2 ctr 52
CCOc1ccc(N2CC(C(=O)N3CCCCCC3)CC2=O)cc1 (stereo not drawn)	none
COC(=O)c1ccc(CSc2nnc(CNC(=O)c3ccc(OC)cc3)o2)o1	none
COc1ccc(-c2[nH]ncc2/C=C(/C#N)C(=O)NC2CCCCCC2)cc1	Neddyl block active | Neddyl inh conf inactive
COc1ccc(CSCC(=O)N/N=C/c2ccccc2O)cc1	Neddyl block active | Neddyl inh conf inactive
COc1ccc(C2=Nc3ccccc3NC(=O)C2N(C(=O)c2cnc(C)cn2)c2ccc(N3CCOCC3)cc2)cc1 (stereo not drawn)	none
Cc1ccc(NS(=O)(=O)c2cc(NC(=O)c3ccc4c(c3)NC(=O)CS4)ccc2Cl)c(C)c1	Neddyl block active | Neddyl inh conf inactive
O=C(Cn1c(=O)n(-c2ccccc2)c(=O)c2sccc21)N1CCCC1	none
COc1cccc(/C=C2\CC3(OC(=O)C(C)(C)C)CCCN2C3)c1 (stereo not drawn)	none (no result: Neddyl block, Rin1 Abl inh)
Cc1ccc(-c2[nH]c3ccccc3c2SCCN)cc1	Neddyl block active | Neddyl inh conf inactive
COc1ccc2cc(-c3cccc4[nH]cc(C)c34)ccc2c1	none (no result: Neddyl block, Rin1 Abl inh)
O=C(CSc1nnnn1-c1cccc2ccccc12)Nc1ccc(C(=O)O)cc1	none
O=C(N/N=C/c1ccc(Cl)cc1Cl)c1ccc(-n2cnnn2)cc1	none
CC(C)Nc1nc2ccccc2c(=O)[nH]1	none
COCC1CCCCN1Cc1cn(-c2ccccc2)nc1-c1ccc2c(c1)OCO2 (stereo not drawn)	Neddyl block active | Neddyl inh conf inactive
COc1ccc(-c2nnn3c2C2c4cc(-c5cccc(F)c5)ccc4CCN2C(=O)C3)cc1 (stereo not drawn)	none (no result: Neddyl block, Rin1 Abl inh)
Cc1oc(-c2cccs2)nc1CSCC(=O)NC1CC1	Neddyl block active | Neddyl inh conf inactive
OC[C@@H]1CCCN1Cc1cn(-c2ccccc2)nc1-c1ccc2c(c1)OCO2	Neddyl block active | Neddyl inh conf inactive
CC(=O)c1ccc(OCC(=O)NC(=O)NC2CCCC2)cc1	none
CC(=O)OCC1=C(C(=O)O)N2C(=O)C(NC(=O)c3ccc(F)cc3)C2SC1 (stereo not drawn)	none
COc1ccc(-n2c(CN3CCC(C(N)=O)CC3)nc3ccc([N+](=O)[O-])cc3c2=O)c(OC)c1	LEDGF integ inh 23
CCS(=O)(=O)Nc1ccc(C2=NN(S(=O)(=O)CC)C(c3cccs3)C2)cc1 (stereo not drawn)	Neddyl block active | Neddyl inh conf inactive
COc1cc(/C=C(\C#N)C(N)=O)ccc1OCc1c(C)no[n+]1[O-]	none

Compound activity (PubChem BioAssay)
